Bioassay records deposited in PubChem BioAssay by National Center for Advancing Translational Sciences (NCATS).
In the library only some 19% were active in any assay of this set; here they are far more common.
KB-3-1 cytotox: qHTS assay for MDR1-selective chemotherapeutics: Primary screen using the parental adenocarcinoma cell KB-3-1. KB-3-1 viability, CellTiter-Glo ATP luminescence, 72 h. Potency, µM (doses to about 46.1 µM), actives largely listed as cytotoxic. 400,000 compounds, 1.4% hits. AID 1347075, 2019; also: nearly all actives have a fitted effect of over 60% in size
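KB-3-1 cells, DMEM (no phenol red) + 10% FBS; compound by pin transfer, 72 h, 37 °C. Readout: CellTiter-Glo luminescence after 10 min. Data normalized, curve-fitted.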
TDP1 cell CPT: qHTS for Inhibitors of human tyrosyl-DNA phosphodiesterase 1 (TDP1): qHTS in cells in presence of CPT; chicken DT40 Tdp1-/-;hTDP1 cells + 20 nM CPT, ATP luminescence, 48 h; Potency, µM (top dose mostly 46.2 µM), without a hit: at the top dose activity change, negative = growth inhibition, usual class: inhibitors; 420,000 compounds, 12% hits; AID 686979, 2013; also: nearly all actives have a fitted effect of over 55% in size
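Chicken DT40 Tdp1-/- cells complemented with human TDP1, 400 cells/well, exposed to compounds plus 20 nM camptothecin for at least 48 h at 37 C; viability read as ATP content by CellTiter-Glo luminescence.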
TDP1 cell noCPT: qHTS for Inhibitors of human tyrosyl-DNA phosphodiesterase 1 (TDP1): qHTS in cells in absence of CPT. DT40 Tdp1-/- hTDP1 cells, no CPT, ATP luminescence, 48 h. Potency, µM (top dose mostly 46.2 µM), for inactives: at the top dose activity change, negative = growth inhibition, most hits filed as inhibitors. 420,000 compounds, 15% hits. AID 686978, 2013; also: nearly all actives have a fitted effect of over 55% in size
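Stably hTDP1-transfected Tdp1-null chicken DT40 cells were treated with library compounds minus camptothecin and grown for at least 48 hr at 37 °C, after which cellular ATP was quantified by luminescence.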
KB-V1 cytotox: qHTS assay for MDR1-selective chemotherapeutics: Primary screen using the drug-selected MDR subline cells KB-V1; KB-V1 MDR cells viability, CellTiter-Glo, 72 h; 400,000 compounds, 3.4% hits; Potency, µM (series often up to 46.1 µM), usual class: cytotoxic; AID 1347076, 2019; also: nearly all actives have a fitted effect of over 60% in size
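Luminescent ATP read-out (CellTiter-Glo, 10 min) measures survival of drug-selected KB-V1 MDR cells after 72 h, 37 degrees C compound exposure. Medium: phenol-red-free DMEM, 10% FBS. Values from fitted concentration-response curves.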
HT1080 IDH1KD tx: qHTS for induction of synthetic lethality in tumor cells producing 2HG: qHTS for the HT-1080-IDH1KD cell line. 360,000 compounds, 2% hits. Potency, µM (series often up to 46.1 µM), for the others: at the highest dose activity, negative = toxicity, actives largely listed as cytotoxic. HT-1080 IDH1 knockdown viability, ATP luminescence, 48 h;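 also: 0% = DMSO wells and -100% = cell-free medium wells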
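Knockdown cells (IDH1KD HT-1080) received compounds 2 h after plating at 750 cells/well and were kept 48 h at 37 °C in 5% FBS RPMI. A CellTiter-Glo luminescence read gave % activity for curve fitting.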
HT1080-NT tox: qHTS for induction of synthetic lethality in tumor cells producing 2HG: qHTS for the HT-1080-NT fibrosarcoma cell line. HT-1080-NT fibrosarcoma viability, CellTiter-Glo ATP luminescence, 48 h. Potency, µM (top dose mostly 46.1 µM), inactives show at the top dose activity, negative = less viability, hits mostly cytotoxic. 360,000 compounds, 1.6% hits. AID 686970, 2013;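 also: NT is the 2HG producing partner of a matched IDH1 knockdown line; 0% = DMSO-treated cells and -100% = media-only wells without cells; nearly all actives have a fitted effect of over 55% in size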
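HT-1080-NT; 750 cells/well; 5% FBS RPMI; 48 h compound, 37 degrees C; CellTiter-Glo luminescence; curve fitting and curve-class assignment.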
The depositor's hits bear a star. Calls follow the shape of the dose curve; as a rule, active = well fitted curve in the direction sought with a large enough effect; inconclusive = small, poorly fitted or top-dose-only effect, or another doubt; inactive = no such curve, though single readings can be large; an effect the other way counts as inactive or inconclusive. Unless noted, % is scaled to controls: 0 for no effect and ±100 for the full control effect; potency is read from the fitted curve at half-maximal effect.

What do the screens show for `CC(=O)c1ccc(OCC(=O)NC2CCCCCC2)cc1`?
KB-3-1 cytotox: inactive; TDP1 cell CPT: -5%; TDP1 cell noCPT: -13%; KB-V1 cytotox: inconclusive; HT1080 IDH1KD tx: -2%; HT1080-NT tox: 0%

How did CCCCC1=CC2=C(c3ccco3)C(=O)C(C)(OC(=O)c3ccc(OC)cc3)C(=O)C2=CN1C1CCCCC1 (stereo not drawn) do in these assays?
KB-3-1 cytotox: inactive; TDP1 cell CPT: 4.6µM*; TDP1 cell noCPT: 4.6µM*; KB-V1 cytotox: inactive; HT1080 IDH1KD tx: -3%; HT1080-NT tox: 14%

How did CCc1cc2c(C)ccc(C)c2nc1SCC(=O)Nc1c[nH]c(=O)[nH]c1=O do in these assays?
KB-3-1 cytotox: inactive; TDP1 cell CPT: inconclusive; TDP1 cell noCPT: 12µM*; KB-V1 cytotox: inactive; HT1080 IDH1KD tx: -12%; HT1080-NT tox: -2%

How did C/C=C/c1ccc(OCC(O)CNCCc2ccc(OC)cc2)c(OC)c1 (stereo not drawn) do in these assays?
KB-3-1 cytotox: inactive; TDP1 cell CPT: inconclusive; TDP1 cell noCPT: inconclusive; KB-V1 cytotox: inactive; HT1080 IDH1KD tx: -16%; HT1080-NT tox: -12%

Results for COCCn1c(SCC(=O)Nc2cc(C(C)(C)C)nn2-c2ccccc2)nnc1-c1ccncc1 ?
KB-3-1 cytotox: inactive; TDP1 cell CPT: -14%; TDP1 cell noCPT: inconclusive; KB-V1 cytotox: 16µM*; HT1080 IDH1KD tx: -8%; HT1080-NT tox: 3%

How did COCCCn1c(=N)c(C(=O)NC2CCCC2)cc2c(=O)n3ccccc3nc21 do in these assays?
KB-3-1 cytotox: inactive; TDP1 cell CPT: 1%; TDP1 cell noCPT: -1%; KB-V1 cytotox: inactive

How did COc1ccc(NS(=O)(=O)c2ccc3[nH]c(=O)ccc3c2)cc1OC do in these assays?
KB-3-1 cytotox: inactive; TDP1 cell CPT: -20%; TDP1 cell noCPT: -30%; KB-V1 cytotox: inconclusive

Results for CCN(CC(=O)Nc1ccccc1SC)Cc1nc2ccccc2c(=O)[nH]1 ?
KB-3-1 cytotox: inactive; TDP1 cell CPT: 0.65µM*; TDP1 cell noCPT: 2.1µM*; KB-V1 cytotox: inactive; HT1080 IDH1KD tx: -7%; HT1080-NT tox: 0%

Results for CN1/C(=C\P(=O)(N(C)C)N(C)C)C(C)(C)c2ccccc21 ?
KB-3-1 cytotox: inactive; TDP1 cell CPT: 5.8µM*; TDP1 cell noCPT: 3.7µM*; KB-V1 cytotox: inactive; HT1080 IDH1KD tx: inconclusive; HT1080-NT tox: inconclusive

What do the screens show for `CCOC(=O)C1(C)CCCN1C(=O)c1ccc(OC)cc1` (stereo not drawn)?
KB-3-1 cytotox: inactive; TDP1 cell CPT: 0%; TDP1 cell noCPT: -9%; KB-V1 cytotox: inactive; HT1080 IDH1KD tx: 11%; HT1080-NT tox: 9%

How did CCN1C(=O)[C@@H]2[C@@H](c3ccc(-c4cc(C(C)=O)cs4)cc3)N3CCC[C@@]3(C(=O)OC)[C@@H]2C1=O do in these assays?
KB-3-1 cytotox: inactive; TDP1 cell CPT: inconclusive; TDP1 cell noCPT: inconclusive; KB-V1 cytotox: inactive; HT1080 IDH1KD tx: 1%; HT1080-NT tox: -5%

How did Cc1cccc(NC(=O)C(Cc2ccccc2)n2cccc2)c1C (stereo not drawn) do in these assays?
TDP1 cell CPT: 16µM*; TDP1 cell noCPT: 15µM*

How did O=C(NCC1CCN(c2ccc(S(=O)(=O)N3CCOCC3)cc2)CC1)Nc1ccccc1 do in these assays?
KB-3-1 cytotox: inactive; TDP1 cell CPT: inconclusive; TDP1 cell noCPT: 23µM*; KB-V1 cytotox: inactive; HT1080 IDH1KD tx: -3%; HT1080-NT tox: -1%

What do the screens show for `COc1cc(C2CC(=O)c3c([nH]c(C(=O)OC4CCCCC4)c3C)C2)cc(OC)c1OC` (stereo not drawn)?
KB-3-1 cytotox: inconclusive; TDP1 cell CPT: 1.8µM*; TDP1 cell noCPT: 2.1µM*; KB-V1 cytotox: inactive

Results for COc1ccc(CNC(=O)CCn2ccc3cc(S(=O)(=O)N4CCCC4)ccc32)cc1 ?
KB-3-1 cytotox: inactive; TDP1 cell CPT: -10%; TDP1 cell noCPT: 0%; KB-V1 cytotox: inactive; HT1080 IDH1KD tx: -12%; HT1080-NT tox: 2%

How did COc1ccc(C(=O)O)cc1S(=O)(=O)Nc1ccc2cn[nH]c2c1 do in these assays?
KB-3-1 cytotox: inactive; TDP1 cell CPT: 1%; TDP1 cell noCPT: -1%; KB-V1 cytotox: inactive; HT1080 IDH1KD tx: 14%; HT1080-NT tox: 1%

What do the screens show for `O=C(NC12CC3CC(CC(C3)C1)C2)c1ccc(-c2cccc(Cl)c2)o1`?
KB-3-1 cytotox: inactive; TDP1 cell CPT: inconclusive; TDP1 cell noCPT: inconclusive; KB-V1 cytotox: inconclusive; HT1080 IDH1KD tx: -9%; HT1080-NT tox: -7%

What do the screens show for `CCOC(=O)c1ccccc1NS(=O)(=O)c1ccc(N2CCCCS2(=O)=O)cc1`?
KB-3-1 cytotox: inactive; TDP1 cell CPT: 23µM*; TDP1 cell noCPT: 16µM*; KB-V1 cytotox: inactive

Results for Cc1cc(C(=O)N2CCCC(C(=O)c3cc(F)ccc3F)C2)c(C)o1 (stereo not drawn) ?
KB-3-1 cytotox: inactive; TDP1 cell CPT: inconclusive; TDP1 cell noCPT: 18µM*; KB-V1 cytotox: inactive; HT1080 IDH1KD tx: 0%; HT1080-NT tox: -4%

Results for CC(C)c1ccc(NC(=O)c2cn(C3CCCCC3)c(=O)c3c2c2ccccc2n3C)cc1 ?
KB-3-1 cytotox: inactive; TDP1 cell CPT: 1%; TDP1 cell noCPT: -24%; KB-V1 cytotox: inactive

What do the screens show for `Cc1noc(C)c1NC(=O)N(C)C[C@@H]1Oc2cc(Br)ccc2S(=O)(=O)N([C@H](C)CO)C[C@@H]1C`?
KB-3-1 cytotox: inactive; TDP1 cell CPT: 8%; TDP1 cell noCPT: 0%; KB-V1 cytotox: inconclusive; HT1080 IDH1KD tx: 4%; HT1080-NT tox: 9%

How did Nc1c(C(=O)c2ccc(F)cc2)sc(Nc2ccccc2F)c1S(=O)(=O)c1ccc(Br)cc1 do in these assays?
TDP1 cell CPT: 5.2µM*; TDP1 cell noCPT: 8.2µM*

What do the screens show for `COc1ccc(/C=C2/SC(=O)N(CCNC(=O)C3COc4ccccc4O3)C2=O)cc1` (stereo not drawn)?
KB-3-1 cytotox: inactive; TDP1 cell CPT: inconclusive; TDP1 cell noCPT: 21µM*; KB-V1 cytotox: inconclusive; HT1080 IDH1KD tx: 4%; HT1080-NT tox: -1%

Results for Cn1nc(-c2cccnc2)nc2c(=O)n(C)c(=O)nc1-2 ?
KB-3-1 cytotox: inconclusive; TDP1 cell CPT: 1.1µM*; TDP1 cell noCPT: 1.3µM*; KB-V1 cytotox: inconclusive
